Records with an inconclusive call do not appear. Active and inactive are the calls of the source. Unless noted, the call rests on the fitted dose curve.
How the values were obtained:
[1] = Nuclear factor erythroid 2-related factor 2/antioxidant responsive element (Nrf2/ARE) small molecule agonists: qHTS cell viability counter screen in human keratinocytes (AID 1919968; active means well fitted curve in the direction sought with a large enough effect in the repeat runs; an effect the other way counts as inactive or inconclusive; further: nearly all actives have a fitted effect of over 55% in size)
In short: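 CellTiter-Fluor fluorescence, read 1 h after reagent, gave viability in the same wells as the ARE-luciferase assay. KeratinoSens cells (1,500/well) had 23 h compound exposure at 37 C/5% CO2 following 5 h plating.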

[2] = Nuclear factor erythroid 2-related factor 2/antioxidant responsive element (Nrf2/ARE) small molecule agonists: luciferase reporter gene qHTS assay in human keratinocytes (AID 1919969); further: nearly all actives have a fitted effect of over 35% in size
[3] = target: Gonadotropin-releasing hormone receptor (Homo sapiens) (UniProt P30968); assay: Human gonadotropin-releasing hormone receptor (GnRHR) small molecule agonists, calcium flux assay in GnRHR-HEK293 cells (AID 1920063); further: nearly all actives have a fitted effect of over 35% in size
In short: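 Agonist mode: compounds at 15 concentrations, in triplicate, went onto calcium dye-loaded GnRHR-HEK293 cells. Intracellular calcium was then followed as 480/540 nm fluorescence at 1 s intervals over 3 min.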

[4] = target: KiSS-1 receptor (Homo sapiens) (UniProt Q969F8); assay: Human kisspeptin (KISS1R) small molecule agonists, calcium flux assay in KISS1R-HEK293 cells (AID 1920064; active means well fitted curve in the direction sought with a large enough effect in the repeat runs; an effect the other way counts as inactive or inconclusive)
In short: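 Agonist mode: intracellular calcium rise tracked at 1 s intervals over 3 min (480/540 nm) immediately after compound addition to dye-loaded KISS1R-HEK293 stable cells. Each compound tested at 15 concentrations in triplicate.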

[5] = G protein-coupled receptor (GPCR) small molecule agonists, calcium flux assay: HEK293 wild type cell line counter screen (AID 1920065)
In short: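 Calcium flux counter screen: compound added in agonist mode at 15 concentrations in triplicate to dye-loaded parental HEK293 cells. Fluorescence (480/540) read kinetically for 3 min; ATP served as positive control.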

[6] = p53 small molecule agonists, cell-based qHTS assay with human liver microsomes (AID 1963577);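 further: p53 response element beta-lactamase reporter cells with liver microsomes plus NADPH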
In short: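 p53RE-bla cells; 5 h settle, 37 C/5% CO2; cpd + HLM 0.5 mg/mL + NADPH 0.5 mg/mL (final); 16 h 37 C; LiveBLAzer 2 h RT dark; fluorescence readout.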

[7] = p53 small molecule agonists, cell-based qHTS assay with rat liver microsomes (AID 1963578)
In short: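 Rat liver microsome activation: microsomes 0.5 mg/mL, NADPH 0.5 mg/mL final; p53RE-bla cells, 16 h 37 C; LiveBLAzer readout, 2 h RT dark.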

[8] = p53 small molecule agonists, cell-based qHTS assay with human liver microsomes: qHTS cell viability counter screen (AID 1963579); further: nearly all actives have a fitted effect of over 45% in size
In short: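 Luminescent CellTiter-Glo read-out, 30 min at room temperature, gauged cytotoxicity in p53RE-bla cells exposed 16 h at 37 C to DMSO-dissolved compounds with metabolic activation by human liver microsomes and NADPH, each 0.5 mg/mL final.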

[9] = p53 small molecule agonists, cell-based qHTS assay with rat liver microsomes: qHTS cell viability counter screen (AID 1963580); further: nearly all actives have a fitted effect of over 45% in size
In short: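 Cytotoxicity counter screen: intracellular ATP measured by CellTiter-Glo luminescence in the same wells as the beta-lactamase reporter read, on HCT-116 p53RE-bla cells exposed 16 h at 37 C to compounds with rat liver microsomes and NADPH, each 0.5 mg/mL final.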

[10] = p53 small molecule agonists, cell-based qHTS assay: qHTS cell viability counter screen (AID 1963581); further: nearly all actives have a fitted effect of over 45% in size
In short: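 Counter screen read by CellTiter-Glo luminescence (ATP content, 30 min at room temperature), run in the same wells as the beta-lactamase reporter read. HCT-116 p53RE-bla cells saw compounds for 16 h at 37 C.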

[11] = p53 small molecule agonists, cell-based qHTS assay (AID 1963582; active means well fitted activation curve with a large enough effect in the signal ratio in the repeat runs, not every such curve was filed as active; the % refers to the signal ratio)
In short: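 Read-out is beta-lactamase FRET fluorescence after 2 h at room temperature with LiveBLAzer B/G substrate. p53 response element-bla cells were treated 16 h at 37 C with compounds in DMSO, added 5 h after seeding.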

[12] = target: Muscarinic acetylcholine receptor M1 (Homo sapiens) (UniProt P11229); assay: Cholinergic receptor muscarinic 1 (CHRM1) small molecule antagonists, cell-based qHTS assay (AID 1963588); further: nearly all actives have a fitted effect of over 40% in size
In short: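 Compounds were tested at 15 concentrations in three independent runs. Dye-loaded CHRM1-CHO cells were exposed 5 min at room temperature before stimulation by acetylcholine added at 50nM. Intracellular calcium was read kinetically on FDSS for 3 min.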

[13] = target: Muscarinic acetylcholine receptor M1 (Homo sapiens) (UniProt P11229); assay: Cholinergic receptor muscarinic 1 (CHRM1) small molecule agonists, cell-based qHTS assay (AID 1963589); further: nearly all actives have a fitted effect of over 35% in size
In short: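 Agonist-mode calcium-flux screen: compounds at 15 concentrations, three independent runs, were pin-transferred onto dye-loaded human CHRM1-CHO cells. Fluorescence was then recorded kinetically every second over minutes.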

[14] = cAMP Responsive Elements (CRE) small molecule agonists, cell-based qHTS assay (AID 1963590)
In short: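 Agonist mode: compound added to CRE-bla HEK 293T cells (2,000/well, 18 h after plating) for 3 h at 37 C/5% CO2. Reporter activity detected via FRET beta-lactamase substrate, 2 h room-temperature loading.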

[15] = cAMP Responsive Elements (CRE) small molecule antagonists, cell-based qHTS assay (AID 1963591; active means well fitted inhibition curve with a large enough effect in the signal ratio in the repeat runs, not every such curve was filed as active; the % refers to the signal ratio)
In short: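 Antagonist mode: compounds are added alongside the adenylyl cyclase activator NKH477 (0.25 uM final) to CRE-bla HEK293T cells for 3 h. LiveBLAzer FRET substrate, 2 h at room temperature, reports bla expression.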

[16] = target: Beta-2 adrenergic receptor (Homo sapiens) (UniProt P07550); assay: Adrenergic beta2 receptor (ADRB2) small molecule antagonists, cell-based qHTS assay (AID 1963592); further: series mostly up to about 92 µM; nearly all actives have a fitted effect of over 50% in size
In short: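 Assay format: CHO-ADRB2 cells, 18-20hr seeding at 37C/5% CO2, then compound plus 1nM isoproterenol agonist mix for 0.5hr RT. Homogeneous time-resolved fluorescence cAMP detection after 1hr, expressed as 665/615 nm ratio.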

[17] = target: D(2) dopamine receptor (Homo sapiens) (UniProt P14416); assay: Dopamine D2 receptor (DRD2) small molecule agonists, cell-based qHTS assay (AID 1963594); further: nearly all actives have a fitted effect of over 35% in size
In short: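 HEK293 cells stably expressing human DRD2, pre-treated with PDE inhibitor Ro20-1724 (0.1 mM final) and compound 10 min at room temperature, then stimulated with NKH477 (200nM […]) for 30 min. cAMP read by HTRF (665/620 nm).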

[18] = target: D(2) dopamine receptor (Homo sapiens) (UniProt P14416); assay: Dopamine D2 receptor (DRD2) small molecule antagonists, cell-based qHTS assay (AID 1963595; active means well fitted inhibition curve with a large enough effect in the signal ratio in the repeat runs, with a control signal flat; the % refers to the signal ratio)
In short: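 HTRF cAMP read-out at 665 and 620 nm emission (340 nm excitation). Antagonist mode: compounds were tested against 12 nM quinpirole in DRD2-HEK293 cells, with 200 nM NKH477 raising cAMP and 0.1 mM Ro20-1724 blocking its breakdown.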

Measured: Potency

Muscarinic acetylcholine receptor M1 (Homo sapiens), sequence (P11229 whole entry, looked up): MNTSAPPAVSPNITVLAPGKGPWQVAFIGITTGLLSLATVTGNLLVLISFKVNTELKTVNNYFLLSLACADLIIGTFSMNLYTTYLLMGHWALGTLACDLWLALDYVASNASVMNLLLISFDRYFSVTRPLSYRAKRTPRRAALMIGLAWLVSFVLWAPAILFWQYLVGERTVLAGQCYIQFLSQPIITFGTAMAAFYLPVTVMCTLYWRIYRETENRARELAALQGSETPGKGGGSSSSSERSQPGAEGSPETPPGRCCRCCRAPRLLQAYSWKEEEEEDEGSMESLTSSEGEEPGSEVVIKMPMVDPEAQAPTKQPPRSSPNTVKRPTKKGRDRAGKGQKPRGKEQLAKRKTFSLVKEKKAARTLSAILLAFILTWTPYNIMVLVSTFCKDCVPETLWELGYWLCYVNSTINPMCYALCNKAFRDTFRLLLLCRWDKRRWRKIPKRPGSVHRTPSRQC
D(2) dopamine receptor (Homo sapiens), sequence (P14416 whole entry, looked up): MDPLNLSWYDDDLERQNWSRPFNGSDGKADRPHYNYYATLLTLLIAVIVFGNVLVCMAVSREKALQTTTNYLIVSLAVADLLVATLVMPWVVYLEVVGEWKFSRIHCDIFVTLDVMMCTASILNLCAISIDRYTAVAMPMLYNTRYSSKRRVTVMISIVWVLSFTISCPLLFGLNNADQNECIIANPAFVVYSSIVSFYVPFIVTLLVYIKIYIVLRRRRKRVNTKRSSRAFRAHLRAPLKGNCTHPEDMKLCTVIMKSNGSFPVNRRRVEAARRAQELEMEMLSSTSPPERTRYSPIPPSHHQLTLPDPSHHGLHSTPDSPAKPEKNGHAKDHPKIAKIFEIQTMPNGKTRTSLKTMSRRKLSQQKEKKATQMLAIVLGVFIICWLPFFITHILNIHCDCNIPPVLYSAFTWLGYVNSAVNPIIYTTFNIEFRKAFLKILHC
Gonadotropin-releasing hormone receptor (Homo sapiens), sequence (P30968 whole entry, looked up): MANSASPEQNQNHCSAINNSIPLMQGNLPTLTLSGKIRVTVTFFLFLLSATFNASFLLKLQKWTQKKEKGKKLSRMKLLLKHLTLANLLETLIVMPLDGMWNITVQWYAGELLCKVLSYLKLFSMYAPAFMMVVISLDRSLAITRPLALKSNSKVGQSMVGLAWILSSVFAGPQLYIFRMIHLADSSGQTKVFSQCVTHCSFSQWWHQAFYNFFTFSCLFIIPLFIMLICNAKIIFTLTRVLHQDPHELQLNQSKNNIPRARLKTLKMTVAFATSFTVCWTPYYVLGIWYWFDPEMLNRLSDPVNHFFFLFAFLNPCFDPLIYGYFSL
Beta-2 adrenergic receptor (Homo sapiens), sequence (P07550 whole entry, looked up): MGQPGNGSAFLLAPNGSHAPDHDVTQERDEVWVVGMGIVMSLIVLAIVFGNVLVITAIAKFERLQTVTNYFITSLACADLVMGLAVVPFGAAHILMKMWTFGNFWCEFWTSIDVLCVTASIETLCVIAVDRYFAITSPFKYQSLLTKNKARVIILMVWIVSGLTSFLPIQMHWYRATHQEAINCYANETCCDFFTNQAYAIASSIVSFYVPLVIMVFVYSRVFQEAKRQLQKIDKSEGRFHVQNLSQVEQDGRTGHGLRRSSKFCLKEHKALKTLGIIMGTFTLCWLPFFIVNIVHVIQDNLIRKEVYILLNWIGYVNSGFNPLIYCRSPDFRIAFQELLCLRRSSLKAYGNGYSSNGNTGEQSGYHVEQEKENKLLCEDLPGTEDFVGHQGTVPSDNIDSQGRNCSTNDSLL
KiSS-1 receptor (Homo sapiens), sequence (Q969F8 whole entry, looked up): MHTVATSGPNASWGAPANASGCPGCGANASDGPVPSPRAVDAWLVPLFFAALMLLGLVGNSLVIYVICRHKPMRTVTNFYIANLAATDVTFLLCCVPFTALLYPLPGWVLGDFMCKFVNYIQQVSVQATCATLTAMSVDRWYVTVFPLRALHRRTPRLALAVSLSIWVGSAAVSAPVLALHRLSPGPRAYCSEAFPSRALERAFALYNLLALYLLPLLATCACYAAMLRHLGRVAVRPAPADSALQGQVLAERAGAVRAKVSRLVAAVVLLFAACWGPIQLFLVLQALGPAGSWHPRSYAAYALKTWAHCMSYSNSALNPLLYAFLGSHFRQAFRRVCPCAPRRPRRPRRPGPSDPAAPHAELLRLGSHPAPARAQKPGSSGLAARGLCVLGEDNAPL

CC(=O)C1CCCCC1=O (stereo not given)
inactive: all assays above

Cc1cc(C(C)(C)C)c(O)c(C)c1CC1=NCCN1
not listed: [12] | [13]
inactive: all other assays above

CCOc1cc(N)c(Cl)cc1C(=O)NCC1CN(Cc2ccc(F)cc2)CCO1 (stereo not given)
not listed: [12] | [13]
inactive: all other assays above

CCCN(CCC)C(=O)C(CCC(=O)O)NC(=O)c1ccccc1 (stereo not given)
not listed: [12] | [13] | [17]
inactive: all other assays above

COc1ccc(C(=O)N2CCN(CC(=O)N3CCOCC3)CC2)cc1
not listed: [13] | [14]
inactive: all other assays above

CCCCCCCC/C=C\CCCCCCCC(=O)OC[C@@H](O)[C@H]1OC[C@H](O)[C@H]1O
not listed: [17] | [18]
inactive: all other assays above

CCCc1nn(C)c2c(=O)[nH]c(-c3cc(S(=O)(=O)N4CCN(C)CC4)ccc3OCC)nc12
not listed: [12] | [13]
inactive: all other assays above

Cc1cc(C(C)(C)C)cc(C)c1CC1=NCCN1
not listed: [12] | [18]
inactive: all other assays above

CN(C)CCC[C@@]1(c2ccc(F)cc2)OCc2cc(C#N)ccc21
not listed: [12] | [13]
inactive: all other assays above

O=c1c2ccccc2nnn1CCl
not listed: [17]
inactive: all other assays above

CCOC(=O)C(=O)CCCCCCl
inactive: all assays above

C[N+](C)(C)CC(O)CC(=O)[O-] (stereo not given)
not listed: [12] | [13]
inactive: all other assays above

O=C(NCCN1CCOCC1)c1ccc(Cl)cc1
not listed: [12] | [13]
inactive: all other assays above

CCCCCCCCC1CO1 (stereo not given)
inactive: all assays above

Source: PubChem BioAssay (Tox21)
